Measurements from PubChem BioAssay AID488847 (NMMLSC, 2010).
Among all 330,000 compounds or so, about 1,900 (0.58%) were called active. For the sample, actives were picked, then their nearest neighbours and some compounds at random. A number with no mark means an inactive call.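 How the source made its calls: active means inhibition of aptamer binding above 40%, roughly 3 SD of noise, on plates passing a quality check; inactive means the rest.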

Each compound was assayed against Beta-adrenergic receptor kinase 1 (Homo sapiens) (UniProt P25098) (assay: compounds blocking aptamer binding on GRK2 – biochemical, human GRK2, bead flow cytometry, HTS, primary screen (AID 488847;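 further: median bead fluorescence of bound FAM aptamer so fluorescent compounds give negative values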)). Conditions: FAM-aptamer displacement from GRK2, at 10 µM, active compounds read high.
Beta-adrenergic receptor kinase 1 (Homo sapiens), sequence (P25098 whole entry, looked up): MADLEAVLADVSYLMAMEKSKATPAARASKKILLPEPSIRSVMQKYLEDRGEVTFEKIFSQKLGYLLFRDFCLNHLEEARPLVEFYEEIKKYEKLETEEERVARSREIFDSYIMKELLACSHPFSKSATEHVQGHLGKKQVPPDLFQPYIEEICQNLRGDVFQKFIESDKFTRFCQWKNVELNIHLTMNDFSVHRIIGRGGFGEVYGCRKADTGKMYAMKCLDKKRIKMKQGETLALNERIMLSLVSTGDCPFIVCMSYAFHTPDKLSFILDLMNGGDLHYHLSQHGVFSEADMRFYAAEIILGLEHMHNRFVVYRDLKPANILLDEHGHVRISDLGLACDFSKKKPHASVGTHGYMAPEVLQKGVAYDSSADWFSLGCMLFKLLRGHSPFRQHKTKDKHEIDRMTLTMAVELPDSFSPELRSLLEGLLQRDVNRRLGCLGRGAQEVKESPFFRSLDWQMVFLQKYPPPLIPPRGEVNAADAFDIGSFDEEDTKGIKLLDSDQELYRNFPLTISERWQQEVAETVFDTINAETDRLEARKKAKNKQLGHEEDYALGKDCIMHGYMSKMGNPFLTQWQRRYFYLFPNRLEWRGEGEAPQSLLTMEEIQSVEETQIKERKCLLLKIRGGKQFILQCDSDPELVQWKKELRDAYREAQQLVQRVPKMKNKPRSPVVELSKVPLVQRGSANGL

Row | SMILES | inhibition of aptamer binding
1 | O=C1NC(=O)C(C/C=C/c2ccccc2)C(=O)N1 | 1%
2 | O=C1NC(=O)N(Cc2ccco2)C(=O)/C1=C\c1ccc(-c2ccc(F)cc2)o1 | 15%
3 | Cc1c(C(=O)O)cccc1-n1c(C)cc(/C=C2\C(=O)NC(=O)N(c3ccc4c(c3)OCO4)C2=O)c1C | 75% (active)
4 | CC[N+]1(C)CCCC(OC(=O)C(O)(c2ccccc2)c2ccccc2)C1 (stereo not given) | 0%
5 | CN(C)CC1CCCCC1OC(=O)c1ccc(Cl)c(Cl)c1 (stereo not given) | 0%
6 | Cc1cc(C=C2C(=O)NC(=O)NC2=O)c(C)n1-c1ccncc1 | 2%
7 | Cc1ccc(-n2c(C)cc(/C=C3\C(=O)NC(=O)N(C)C3=O)c2C)cc1C | 3%
8 | COc1ccc(N2C(=O)/C(=C/c3ccco3)C(=O)NC2=S)cc1 | 96% (active)
9 | O=C1NC(=O)N(Cc2ccco2)C(=O)/C1=C\c1cccn1CCOc1ccccc1 | 5%
10 | COc1ccc(Br)cc1CNCCc1cccc(Cl)c1 | 0%
